For 31 molecules, Potency results are on record in PubChem BioAssay AID720584 (National Center for Advancing Translational Sciences (NCATS), 2013).

The list shows a part of the results. Results filed as inconclusive are left out. Calls of active or inactive are those of the source. Calls come from the whole dose curve; as a rule, active = well fitted inhibition curve with a large enough effect; inconclusive = small, poorly fitted or top-dose-only effect; inactive = flat fitted curve, though single readings scatter.
Potency is the fitted concentration of half-maximal effect.

For the assay, the system named is Trypanosoma brucei pyruvate kinase (TbPYK). Description: qHTS of Trypanosoma Brucei Inhibitors: Orthogonal Assay for Cherry-picked Compounds. Note: nearly all actives have a fitted effect of over 75% in size. The settings on record: recombinant TbPYK, ADP-Glo luminescence, 60 min; series mostly up to 76.9 µM. The source says: Members of the Trypanosomatidae family of parasitic protozoans cause a spectrum of diseases throughout the tropical and subtropical world. Sleeping sickness, caused by two subspecies of Trypanosoma brucei, is endemic to areas of sub-Saharan Africa, while Chagas' disease, a manifestation of Trypanosoma cruzi infection, is prevalent throughout Central and South America. In addition, many species of Leishmania are responsible for a range of cutaneous and visceral diseases, causing ulcers, destructive lesions and kalaazar, a lethal infection of the viscera. These diseases cause severe public health and economic burdens on populations that are often already caught in a tragic cycle of poverty, poor nutrition and disease. Collectively, parasites of the trypanosomatid family infect 30 million people worldwide (~500 million live in endemic areas), and account for ~130K deaths annually. Existing treatments have developed little in the past 50 years, and suffer from toxicity, poor efficacy and resistance; the goal of this project is to develop lead drugs that will be suitable for entry into pre-clinical trials. […] Glycolysis in axenically cultured T. cruzi, representing the intracellular pathogenic stage, is also essential for these parasites. {Engel, 1987} This project aims to discover and optimize selective inhibitors of the glycolytic enzyme pyruvate kinase (PYK) from Trypanosoma brucei, the parasite that causes sleeping sickness. […] Trypanosomatid PYKs show significant differences from their human counterparts including only 47-50% sequence identity and different allosteric and activation properties.{Callens, 1992} To this end, a qHTS was done against the MLSMR to discover inhibitors. To confirm activity of the cherrypicked compounds, an orthogonal assay was developed. While the primary qHTS provides a luminescence-based detection of TbPyK by measuring ATP production, the orthogonal assay will measure the amount of ADP substrate remaining. Decrease in activity signal indicative of inhibition of T. brucei proliferation is the desired outcome for this assay. NIH Molecular Libraries Probe Production Network [MLPCN] NIH Chemical Genomics Center [NCGC] Grant: MH095452 PI Name: Malcolm Walkinshaw, University of Edinburgh
Briefly, 2 uL of substrate/TbPYK buffer (all columns but column 4) are dispensed into Greiner white solid-bottom 1536-well assay plates. Column 4 gets just buffer without enzyme. Compounds are then transferred via Kalypsys pin tool equipped with 1536-pin array (10 nL slotted pins, V&P Scientific, San Diego, CA). Following addition of compound, 1 uL of ADP (130 uM final concentration, columns 1-48) is added to initiate the reaction. The plates are then incubated at room temperature for 60 minutes. ADP-Glo (Promega) reagent I is added (2.5 uL) and plates incubated for 10 minutes. ADP-Glo reagent II is then added (5 uL), followed by a 10 minute room temperature incubation, before being transferred to a ViewLux high-throughput CCD imager (PerkinElmer), wherein single end-point measurements of luminescence are acquired using a clear filter. All reagents are diluted in an assay buffer consisting of 50 mM TEA (pH 7.2), 100 mM KCl, 10 mM MgCl2, 0.05% BSA and 0.01% Tween-20.
For orientation: In qHTS, concentration-response curves come from the screen itself.
As for `COCCNC(=O)Nc1ccc2nc(-c3ccco3)c(-c3ccco3)nc2c1`, the Potency is 8.91 µM (active).

Consider `COc1cc(C2CC(=O)N3CN(Cc4ccccc4)CSC3=C2C#N)ccc1OCc1ccccc1` (stereo unspecified), for which the Potency was 0.447 µM (active).

As for `Cc1nonc1C(=O)N/N=C/c1ccc(O)cc1`, the Potency entry was “inactive”.

Regarding `CSc1c(SCc2ccccc2)cnn(Cc2ccccc2)c1=O`, the Potency was 14.1 µM (active). The value for `Cc1cc(C#N)c(SCC(N)=O)nc1-c1ccc(F)cc1` was 5.01 µM (active).

Turning to `O=c1[nH]c2ccccc2n2c(-c3ccccc3)nnc12`, the Potency was 0.1 µM (active). The value for `O=C(CN1CCN(c2ccc(O)cc2)CC1)Nc1cc(S(=O)(=O)N2CCOCC2)ccc1Cl` was 12.6 µM (active). The value for `Oc1c(CN2CCOCC2)ccc(CN2CCOCC2)c1O` was 7.08 µM (active).

`COC(=O)/C=C\C(=O)Nc1cccc([N+](=O)[O-])c1`: the Potency was 17.8 µM (active). The figure for `O=C(CSc1nnc(-c2ccco2)n1CC1CCCO1)c1ccccc1` (stereo unspecified) is 35.5 µM (active); for `Cc1cc(C2=NNC(=Nc3ccc(S(=O)(=O)N4CCOCC4)cc3)SC2)c(C)n1CC1CCCO1` (stereo unspecified) it is 15.8 µM (active); for `Cc1ccc(/C=C/C(=O)Nc2ccc([N+](=O)[O-])c(NC(=O)/C=C/c3ccc(C)o3)c2)o1` it is 20 µM (active). The figure for `NC(=O)c1c(Nc2nc3c(F)cccc3s2)sc2c1CCCC2` is 8.91 µM (active); for `N#Cc1c(N2CCCCC2)nc(N)c2c(N)nc(SCC(=O)O)cc12` it is 35.5 µM (active). The figure for `Cc1nc2ccc(S(=O)(=O)NCC(=O)O)cc2s1` is 11.2 µM (active); for `C=CCn1c(=S)[nH]c2scc(-c3ccco3)c2c1=O` it is 17.8 µM (active); for `Cc1c(C)c(C)c(S(=O)(=O)N2CCC3(CC2)OCCO3)c(C)c1C` it is “inactive”. On to `O=C1C=CC(=O)N1c1ccc(N2CCCCC2)cc1`, for which the Potency was 3.55 µM (active). As to `COc1ccc(Cc2nnc(NS(=O)(=O)Cc3ccccc3)s2)cc1`, the Potency result is “inactive”. The value for `Cc1ccc(C)c2c1cc(C)c1nnc(SCC(=O)Nc3cccc(C(=O)O)c3)n12` was 1 µM (active); that for `c1ccc(-c2nnc3n2NC(c2ccc4c(c2)OCO4)S3)cc1` (stereo unspecified) was 0.141 µM (active).

For the molecule `O=C(COC(=O)c1ccccc1)c1ccc2c(c1)OCCO2`, the Potency result is “inactive”. Turning to `Cc1cccc(-n2c(N)c(C(=O)N3CCN(C)CC3)sc2=S)c1`, the Potency was 5.01 µM (active).

On to `O=C(CCCCCn1c(=S)[nH]c2ccsc2c1=O)NC1CCCCC1`, for which the Potency is 14.1 µM (active).

Turning to `O=C(CSc1ccc(-c2ccco2)nn1)Nc1cccc(F)c1`, the Potency is 31.6 µM (active). On to `CN(c1ccccc1)S(=O)(=O)c1cccc(NC(=O)Cc2ccc(Cl)cc2)c1`, for which the Potency is 12.6 µM (active).

In the case of `O=C(Nc1ccc(S(=O)(=O)N2CCOCC2)cc1)c1ccc2ncsc2c1`, the Potency was 15.8 µM (active). The value for `COc1cccc(C(=O)Nc2ccc(N3CCCC3)cc2)c1` was “inactive”. As to `Cc1ccc(NC(=O)c2cc(-c3ccc(C)o3)nc3ccccc23)nc1`, the Potency was 35.5 µM (active). As to `COc1cccc(C(=O)c2cc3ccc(O)cc3oc2=O)c1`, the Potency result was “inactive”.

Turning to `CC(=O)N1CC[n+]2c(-c3ccc([N+](=O)[O-])cc3)csc21`, the Potency was 1.78 µM (active).
